Assay outcomes: PubChem BioAssay, several laboratories
esBAF inh = blocks esBAF chromatin remodeling in mouse ES cells | Bmi1-luciferase knock-in reporter, 24 h; 100% = twice the neutral-well signal | reporter increase, % at 12.5 µM | 2% of 350,000 active | AID 602393; in the data active = activation above about 40%;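 also: a rise in the Bmi1 reporter signal indicates esBAF inhibition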
MITF act = increases MITF-driven TRPM1 promoter luciferase signal; SK-MEL-5 TRPM1-promoter luciferase, 24 h; % of positive control, neutral wells = 0; activation, % at 12.5 µM; 0.75% of 300,000 active; AID 588334;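 active = mean activation of at least 80% with every replicate also reaching 80%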
Wnt act = activates Wnt/beta-catenin signaling in a reporter cell assay; activator, plate reader; activation, % at 9.35 µM; 1.2% of 300,000 active; AID 743398; in the data active = activation above about 30%, passing the limit was not always enough
PHOSPHO1 block = PHOSPHO1 (human) inhibition; Q8TCT1; recombinant PHOSPHO1, absorbance phosphatase assay; 1.1% of 290,000 active; inhibition, % at 13.3 µM; in the data active = inhibition above about 60%
A3A deaminase = inhibitors of human APOBEC3A DNA deaminase. P31941. recombinant A3A, FAM/TAMRA ssDNA deamination fluorescence. inhibition, % at 20 µM. 0.41% of 330,000 active. AID 493011;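 active = at least 40% inhibition at 20 µM here, with at most 30% in a related deaminase screen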
Target sequence (P31941 whole entry, looked up): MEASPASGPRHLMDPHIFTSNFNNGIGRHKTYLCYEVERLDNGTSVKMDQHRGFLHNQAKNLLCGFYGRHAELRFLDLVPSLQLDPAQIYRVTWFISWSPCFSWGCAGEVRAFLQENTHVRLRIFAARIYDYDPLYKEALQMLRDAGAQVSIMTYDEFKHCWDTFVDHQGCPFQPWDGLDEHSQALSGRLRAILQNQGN
A3G deaminase = blocks human APOBEC3G single-stranded DNA deamination | recombinant A3G, ssDNA deamination FAM/TAMRA fluorescence | inhibition, % at 20 µM | 0.28% of 330,000 active | AID 493012;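 active = inhibition of at least 40% at 20 µM, with no more than 30% in the related APOBEC3A deaminase screen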
A3G conf = confirmation of human APOBEC3G DNA deaminase inhibitors; shares compounds with A3G deaminase; recombinant A3G ssDNA deaminase, UDG/FAM-TAMRA fluorescence; inhibition, % at 20 µM; 72% of 890 active; AID 493152;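 active = inhibition reaching a set limit in any replicate at 20 µM, the limit being 80% of the first screen's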
UDG ctr A3G = inhibits E. coli UDG, flagging false APOBEC3G inhibitors | shares compounds with A3G deaminase | UDG counterscreen, FAM/TAMRA oligo fluorescence | inhibition, % at 20 µM | 710 tested, under 10 active | AID 504715;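 active = compounds giving 40% or more inhibition at 20 µM in any one of the three replicates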;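 also: inhibitors lower the FAM signal released by uracil excision and alkaline cleavage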
Target sequence (P12295 whole entry, looked up): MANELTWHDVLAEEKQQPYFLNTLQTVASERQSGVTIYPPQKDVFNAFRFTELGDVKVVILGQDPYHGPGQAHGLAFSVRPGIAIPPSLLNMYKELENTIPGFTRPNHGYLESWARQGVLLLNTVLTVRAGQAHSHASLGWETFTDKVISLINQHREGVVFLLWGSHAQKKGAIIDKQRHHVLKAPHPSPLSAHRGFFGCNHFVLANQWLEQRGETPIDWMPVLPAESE
Hits are given with their value; - = inactive; . = no result given. Shown are actives, neighbours in structure and some others; about 3.6% of the full set was active somewhere.

SMILES | esBAF inh | MITF act | Wnt act | PHOSPHO1 block | A3A deaminase | A3G deaminase | A3G conf | others
Nn1c(-c2cccc(Br)c2)n[nH]c1=S | - | - | . | 96 | - | 59 | 80 | UDG ctr A3G=-
COc1ccccc1CNCc1ccc2c(c1)OCO2 | - | . | - | . | . | . | .
Cc1cc(C)c2c(=O)n(CC(=O)Nc3cccc(F)c3)sc2n1 | . | - | - | - | - | 76 | 84 | UDG ctr A3G=-
N#C[C@@H]1[C@@H](c2ccc(C#Cc3ccccc3F)cc2)[C@H](CO)N1C(=O)C1CCCCC1 | - | . | . | . | . | . | .
COc1cc(C(=O)OCC(=O)c2c[nH]c3ccccc23)ccc1OCC(=O)N1CCOCC1 | - | - | - | - | - | - | .
Cc1cccc(-n2c(-c3ccco3)n[nH]c2=S)c1 | - | - | - | - | - | 53.6 | 60.4 | UDG ctr A3G=-
COc1ccc(S(=O)(=O)Nc2ccc3c(c2)C(=O)N([C@@H](C)CO)C[C@H](C)[C@@H](CN(C)Cc2ccccc2)OCCCC[C@@H](C)O3)cc1 | - | . | . | . | . | . | .
COc1cccc(NC(=O)Nc2ccc(CC(=O)O)cc2)c1 | - | - | - | - | - | - | .
Nc1cc(S(=O)(=O)Nc2ccc(Cl)cc2)ccc1N1CCOCC1 | - | - | - | - | - | 46 | 17 | UDG ctr A3G=-
CSc1ccccc1OCc1cc(C(=O)NCc2ccc(C)s2)no1 | - | - | - | - | - | - | .
Cc1ccc(-c2cc(C(=O)Nc3cccnc3)c3ccccc3n2)o1 | - | - | - | - | - | 50 | 36 | UDG ctr A3G=-
CCC(=O)Nc1ccc2c(c1)C(=O)N(C)C[C@H](OC)[C@@H](C)CN(C(=O)Cc1ccccn1)[C@H](C)CO2 | - | . | . | . | . | . | .
COc1ccccc1NS(=O)(=O)c1cc(NC(=O)c2cccs2)ccc1N1CCCC1 | . | - | - | 64 | - | 40 | 63 | UDG ctr A3G=-
Cc1ccc(C(=O)c2c(NC(=O)CSc3nnc(N)s3)sc3c2CCCC3)cc1 | . | - | - | - | - | 45 | -
O=c1c2ccccc2sn1-c1ccccc1 | - | - | - | - | - | 87 | 91 | UDG ctr A3G=-
S=c1[nH]nc(-c2ccccn2)n1/N=C/c1ccc(Cl)cc1 | . | - | - | - | - | 50 | 82 | UDG ctr A3G=-
Cc1noc(C)c1C(=O)NNc1ccc(C(C)C)cc1 | . | . | - | - | - | 46 | - | UDG ctr A3G=-
C[C@@H]1CN([C@@H](C)CO)C(=O)Cc2cc(NS(=O)(=O)c3cccs3)ccc2O[C@H]1CN(C)C(=O)Nc1cccc2ccccc12 | - | . | . | . | . | . | .
COC(=O)C1=C(C)N(Cc2ccc(C)cc2)C(=O)/C1=C\c1ccc(O)c(OC)c1 | - | - | . | - | - | - | .
O=C1/C(=C/c2ccccn2)COc2ccccc21 | . | - | - | - | - | - | .
O=c1c2cc(F)ccc2sn1-c1ccccc1 | - | - | - | . | - | 86 | 88 | UDG ctr A3G=-
CCCNC(=O)C[C@@H]1CC[C@H]2[C@@H](COc3ccc(NC(=O)Nc4c(C)noc4C)cc3C(=O)N2C)O1 | - | . | . | . | . | . | .
O=C(CCc1ccccc1)Nc1ccccc1F | . | - | . | - | - | - | .
O=C(Nc1cccc(S(=O)(=O)Nc2ccccc2F)c1)c1ccc2ccccc2n1 | . | - | - | - | - | 55.6 | 60.6 | UDG ctr A3G=-
Cc1nnc(NC(=O)c2sc3ccccc3c2Cl)s1 | . | - | - | - | - | - | .
Oc1ccc(Br)cc1-c1cc(-c2ccccc2Cl)[nH]n1 | . | - | - | - | - | - | .
CC1CCC2(CC1)NC(=S)N(C(C)(C)C)N2 (stereo not drawn) | . | . | - | - | - | 51.1 | 23.7 | UDG ctr A3G=-
O=c1c2c([N+](=O)[O-])cc([N+](=O)[O-])cc2sn1-c1ccc(Br)cc1 | . | - | . | 88.7 | - | 74.9 | 72.2
CC(C)Cn1c(-c2ccccc2F)n[nH]c1=S | - | - | - | - | - | 41 | 82 | UDG ctr A3G=-
CCN(CC)S(=O)(=O)c1ccc2oc(Nc3ccc(OC)cc3)nc2c1 | - | - | - | - | - | - | .
